PubChem BioAssay (NCI)
Compounds without any hit were thinned out: in the full panel of roughly 83,000, 20% have a hit.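 Single-dose data. Exposure time 48 hours. Values below 10 considered active.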 A number with no mark means an inactive call.

Test system: KM12 colon
Assay: NCI-60 one-dose screen, 48 h (100 = growth as untreated, 0 = no growth, -100 = all killed)
Settings: 10 µM unless noted

Row | SMILES | growth
1 | Cc1ccc(OCCOCCOCCOc2ccc(C)n(O)c2=S)c(=S)n1O | 30.8%
2 | C[C@@H]1NC(=O)[C@H](Cc2ccccc2)N(Cc2cccnc2)C1=O | 103%
3 | C=CC(CC(c1ccccc1)(c1ccccc1)c1ccccc1)N(CC)CC (stereo not drawn) | 58.8%
